Source: PubChem BioAssay AID1814 (Broad Institute, 2009)
About 22,000 (7.3%) of roughly 300,000 compounds were called active. Not shown: some 2% with an inconclusive outcome. Only a selection was taken, and actives are over-represented in it overall. Values without a mark were called inactive. Cut-off read from the data, not from the text of the source: active = activity score below about -60%; inconclusive = mostly about -28% to -61%; inactive = positive scores.

Assay: Activators via SNCA 5'UTR binding, MLPCN (AID 1814)
Conditions: alpha-synuclein 5'UTR reporter, activators screen; hits give low values; tested at 7.5 µM
With O=C(CSCc1ccc(Cl)cc1)N1CCCCC1 the activity score was -102% (active). In the case of CC(C)(C)c1ccc(OC2=CS(=O)(=O)c3ccccc32)cc1, the activity score is reported as -110% (active). In the case of COc1ccc(Nc2oc(-c3ccccc3Cl)nc2C#N)cc1, the activity score is reported as -108% (active). For CN(C)CCNC(=O)c1[nH]nc2c1CCc1ccccc1-2, the activity score was -73.6% (active). In the case of COc1ccc(C2Nc3ccccc3C(=O)N2c2ccc(Cl)cc2)cc1Cn1cc([N+](=O)[O-])cn1 (configuration not stated), the activity score is reported as -111% (active). In the case of O=C(Nc1ccccc1)c1ccccc1NC(=O)C(F)(F)F, the activity score is reported as -85.9% (active). With COc1ccc2ccccc2c1CNCc1ccccn1 the activity score was -104% (active). For Cc1c(C)c2cc3c4c(oc3c(C)c2oc1=O)CCCC4, the activity score was -61.9% (active). In the case of O=C(NCCc1ccccc1)c1ccc2c(c1)N(Cc1ccccc1)CCS2, the activity score is reported as -105% (active). For O=C(COC(=O)c1cccc(Br)c1)Nc1cccc2c1C(=O)c1ccccc1C2=O, the activity score was -79% (active). For COCC1CCCN(Cc2nc(-c3ccc4c(c3)OCO4)no2)C1 (configuration not stated), the activity score was -62.5% (active). For COc1ccc(-c2ccc3nnc(SCC(=O)Nc4ccc(NC(C)=O)cc4)n3n2)cc1, the activity score was -81.8% (active). With Cc1ccsc1/C=N/Nc1ccc(Cl)nn1 the activity score was -101% (active). For Cc1ccc(-c2cc(C(=O)NCc3cn(C)nc3C)c3cc(Br)ccc3n2)cc1, the activity score was -87.5% (active). In the case of COc1ccc(C(=O)Nc2ccc(C3(C#N)CCCC3)cc2)cc1OC, the activity score is reported as -120% (active). Compound O=C(NCCOc1cccnc1)c1ccc(OC2CCN(Cc3ccccn3)CC2)cc1 has an activity score of 95.3%. In the case of CC(Cc1cccs1)NC(=O)NC1CCCCC1 (configuration not stated), the activity score is reported as -95.9% (active). In the case of COCn1c(COc2ccccc2)nc2ccccc21, the activity score is reported as -65.8% (active). For O=C(CSc1nc2ccccc2o1)N/N=C/c1ccccc1C(=O)O, the activity score was -97.9% (active). In the case of COc1ccccc1-c1nnc(NC(=O)c2ccc3ncsc3c2)o1, the activity score is reported as -132% (active). For COc1ccc(C(CC(=O)c2ccccc2)S(=O)(=O)c2ccccc2)cc1 (configuration not stated), the activity score was -120% (active). For COc1ccccc1-c1cc(C(=O)N2CCCCC2)no1, the activity score was -93.5% (active). With CC1CCCN(c2ccc(C(=O)NCCc3ccccc3)cn2)C1 (configuration not stated) the activity score was -104% (active). In the case of CCS(=O)(=O)n1nc(-c2ccc(OC)cc2)nc1SC, the activity score is reported as -98.6% (active). With O=C(NC1CCCC1)C(=O)c1c[nH]c2ccccc12 the activity score was -81.6% (active). For Cc1ccc2nc(-c3ccc(NC(=O)CN(C)S(=O)(=O)c4ccccc4)cc3)sc2c1, the activity score was -67.2% (active). With Cc1ccc(-c2csc(-c3cc(C)on3)n2)cc1 the activity score was -149% (active). For Cc1cccc(N2C(=O)C3C(c4ccccc4)OC4(C(=O)c5ccccc5C4=O)C3C2=O)c1 (configuration not stated), the activity score was -66.3% (active). In the case of COc1ccc(/C=C/C(=O)Nc2c(C)nn(C)c2C)cc1COc1ccc(Br)cc1, the activity score is reported as 50.9%. With Cc1ccc(C2CC(c3cccc(NS(C)(=O)=O)c3)=NN2S(C)(=O)=O)cc1 (configuration not stated) the activity score was -70.6% (active). For Cc1csc(NC(=O)CSc2nnc(-c3cccnc3)o2)n1, the activity score was -101% (active). In the case of COc1ccccc1Nc1ncnc2c1oc1ccccc12, the activity score is reported as -147% (active). For Cc1cc(NC(=O)c2ccccc2C)no1, the activity score was -104% (active). With CN1C(=O)/C(=C\c2cc(Br)cs2)c2ccccc21 the activity score was -188% (active). For S=C(NCCc1ccccc1)NCC1CCCO1 (configuration not stated), the activity score was -78.2% (active). With COc1ccc(-n2cnc3cc(NCc4ccco4)ccc32)cc1 the activity score was -126% (active). In the case of COc1cc(/C=N/O)ccc1OCc1ccc([N+](=O)[O-])cc1, the activity score is reported as -86.3% (active). In the case of COc1cccc(NCCC(=O)c2cccc([N+](=O)[O-])c2)c1, the activity score is reported as -115% (active). With CC(C)(C)C(=O)Nc1ccc(-c2cn3cccnc3n2)cc1 the activity score was -130% (active). For COc1ccc2c(Cl)c(C(=O)NCc3ccco3)sc2c1, the activity score was -164% (active). For COc1ccc(NC(=O)Nc2cccc3cccnc23)cc1, the activity score was -211% (active). With O=C(Nc1ccc2c(c1)CCC2)c1ccc(Br)s1 the activity score was -159% (active). With CCCc1ccc(-c2csc(NC(=O)Cc3cccs3)n2)cc1 the activity score was -66.4% (active). In the case of CC(=O)c1sc(NC(=O)c2ccc(C)cc2)nc1C, the activity score is reported as -112% (active). With Cc1ccc(C(=O)NNC(=O)c2cccs2)cc1 the activity score was -65.9% (active). In the case of O=C(OCC(=O)c1c[nH]c2ccccc12)c1cccc(O)c1, the activity score is reported as -220% (active). In the case of CCOC(=O)C1C(=O)C=C(c2ccc(OC)cc2)CC1c1ccco1 (configuration not stated), the activity score is reported as -74.2% (active). For CCOc1ccc(Nc2oc(Cc3ccccc3)nc2C#N)cc1, the activity score was -109% (active). With Cn1c(CN2CCOCC2)nc2cc(NC(=O)c3ccc(Cl)cc3)ccc21 the activity score was -163% (active). In the case of FC(F)(F)Oc1ccc(-c2cn3cccnc3n2)cc1, the activity score is reported as -80.4% (active). In the case of CNc1[nH]ncc1[N+](=O)[O-], the activity score is reported as -74.2% (active). For COc1ccccc1N1CCN(/N=C/c2ccc(O)cc2O)CC1, the activity score was -147% (active). With O=C(Nc1ccc2nccnc2c1)c1ccco1 the activity score was -105% (active). In the case of COc1ccc(NC(=O)Nc2ccc3nsnc3c2)cc1, the activity score is reported as -138% (active). With COc1ccc2nc(SCc3ccccc3)nc(C)c2c1 the activity score was -70.7% (active). With CCOC(=O)C1(Cc2ccccc2C(F)(F)F)CCN(C(=O)c2cc(C)n(C)n2)CC1 the activity score was -117% (active). In the case of O=C(Nc1ccc(OC(F)(F)F)cc1)c1ccc2c(c1)no[n+]2[O-], the activity score is reported as -72.3% (active). With O=C(Nc1ccc2oc(-c3ccccc3F)nc2c1)c1ccco1 the activity score was -128% (active). In the case of Cn1nnnc1SCC(=O)Nc1nc2ccccc2s1, the activity score is reported as -151% (active). In the case of Cn1c(SCc2nc3ccccc3s2)nnc1-c1ccc2c(c1)OCO2, the activity score is reported as -72.1% (active). Compound Nc1nonc1-n1nnc(C(=O)N/N=C/c2cc(Br)ccc2O)c1CSC1=NCCS1 has an activity score of 94.1%. In the case of O=C(Nc1ncc([N+](=O)[O-])s1)C1COc2ccccc2O1 (configuration not stated), the activity score is reported as -93.3% (active). For COc1ccc(-c2onc3ccc(C(C)=O)cc23)cc1, the activity score was -120% (active). Compound Cc1ccc2nc(-c3ccncc3)cc(C(=O)Nc3ccc(OC(F)F)cc3)c2c1 has an activity score of 67.6%. For Cc1ccc(-c2nc(C#N)c(NCCCn3ccnc3)o2)cc1, the activity score was -87% (active). With Cc1cccc(-n2ncc3c(N4CCc5ccccc54)ncnc32)c1 the activity score was -164% (active). With COc1cc(NC(=O)Nc2ccc(C)cc2)cc([N+](=O)[O-])c1 the activity score was -141% (active).
